Active and inactive are the calls of the source. How the source made its calls: active means hit-call score of the fitted dose curve at least 0.9, where 1 is the maximum; inactive means score below 0.9.

A short description of the experiment: ATG_DR4_LXR_CIS: Attagene CIS-FACTORIAL HepG2 Assay for human Liver X Receptor (LXR), DR4 submotif (AID 2282929). Conditions: HepG2 Attagene DR4 cis-reporter, mRNA transcription; actives raise or lower the signal. The procedure, abridged:
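Total RNA from 24 h-treated, MRTU-transfected HepG2 cells underwent reverse transcription, PCR, fluorescent primer extension and restriction digestion before capillary electrophoresis. Both increases and decreases in reporter signal were fitted against DMSO.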
As to `OC[C@@H](O)[C@H]1O[C@@H]2O[C@H](C(Cl)(Cl)Cl)O[C@@H]2[C@H]1O`, the molecule was called inactive.

For the molecule `O=C(Cc1ccccc1)OCCc1ccccc1`, the outcome was inactive.

Consider `CCC[N+](CCC)(CCC)CCC`, for which the molecule was classed as inactive.

As for `N#Cc1ccccc1Cl`, the outcome was inactive. As for `Cc1cc(C(C)(C)c2ccc(O)c(C)c2)ccc1O`, the AC50 was 12.1 µM (active).

For the molecule `C#CCO`, the outcome was inactive. Regarding `O=NN1CCOCC1`, the molecule was called inactive. Same read-out and setting: then `CCCSP(=S)(OCC)Oc1ccc(Cl)cc1Cl` (stereo not given), with “inactive”.

On to `COCCl`, for which the molecule was called inactive. Same read-out and setting: then `CNC(=O)O/N=C/C(C)(C)S(C)(=O)=O`, with “inactive”. Turning to `c1cc[c]([Sb]([c]2ccccc2)[c]2ccccc2)cc1`, the AC50 is 9.64 µM (active).

With `CN(N=O)C(N)=O`, the call was inactive.

For the molecule `CCC[CH2][Sn]([CH2]CCC)([CH2]CCC)[CH2]CCC`, the AC50 was 3.31 µM (active). Take `CC(c1ccccc1)(c1ccc(O)cc1)c1ccc(O)cc1`: the AC50 is 11.1 µM (active). Consider `C[CH2][Hg][S]c1ccccc1C(=O)O`, for which the AC50 was 5.13 µM (active). For the molecule `O=C(Nc1ccc(Br)cc1)c1cc(Br)cc(Br)c1O`, the outcome was inactive. Still for that read-out and setting: then `COC(F)(C(F)(F)C(F)(F)F)C(F)(C(F)(F)F)C(F)(F)F` (stereo not given), with “inactive”; and `Clc1cccc(Cl)c1`, with “inactive”.

For the molecule `CC1CC(=O)O1` (stereo not given), the result was inactive. As to `CCCCCCCCCCCCBr`, the AC50 is 48.2 µM (active). The same measure, in the same setting: then `Cc1ccc2nc3sc(=O)sc3nc2c1`, with 22.4 µM (active). Take `ClCCCCl`: the outcome was inactive. On to `Brc1c(Br)c(Br)c(Oc2c(Br)c(Br)c(Br)c(Br)c2Br)c(Br)c1Br`, for which the result was inactive.

For `Clc1cccc(Cl)c1Cl`, the outcome was inactive. Regarding `CC(C)(c1ccc(O)c(-c2ccccc2)c1)c1ccc(O)c(-c2ccccc2)c1`, the AC50 was 4.85 µM (active).

Broadly, the AC50 is the concentration giving half of the maximal activity seen.

The values above are taken from PubChem BioAssay (EPA / NIEHS).
